The record followed here is ChEMBL document CHEMBL3988442, “University of Dundee, Small-Polar-MMV Screening Library” (2021).

Screen size: about 48,000 compounds; about 13,000 (27%) showed an effect of 50% or more. The list shows a part of the results.

This experiment has as its system Wolbachia pipientis. The experiment is described as follows: Anti-Wolbachia Cell-Based Screen. It counts as functional. Set-up: scale not given: in the data most compounds retested in dose-response had high values. Particulars: 5 µM.
Turning to `COCCCSc1ccc(NC(=O)Nc2cn[nH]c2)cc1`, the “Percent Effect” value stood at 3.134%.
Then `CS(=O)(=O)NCC1CCCN(C(=O)c2ccc3c(c2)CCC3)C1` (centres undefined), with -4.65%; and `Cc1occc1C(=O)N1C[C@@H]2[C@@H](C1)OCC(=O)N2Cc1cccnc1.O=C(O)C(F)(F)F`, with -5.789%.
On to `Cc1ccc(NC(=O)NCC2(N3CCOCC3)CCSC2)c(C)c1` (centres undefined), for which the “Percent Effect” value is -11.49%.
Consider `CC(C)C(C)NC(=O)CCN1C(=O)CCc2cc(F)ccc21` (centres undefined), for which the “Percent Effect” value stood at -7.908%.
For the compound `O=C(C1CCCC1)N1CCN(Cc2ccncc2)[C@@H]2CS(=O)(=O)C[C@@H]21`, the “Percent Effect” value is listed as -3.8%.
In the case of `O=C(c1coc(-c2ccccc2)n1)N1CCCC1`, the “Percent Effect” value is 6.616%.
For `CC(C)S(=O)(=O)N(C)C(=O)CCc1ccsc1`, the “Percent Effect” value is on record as -69.32%.
For the compound `CC(C)(C)C(O)CN1CCN(Cc2cccc(C#N)c2)CC1` (centres undefined), the “Percent Effect” value came out at -1.667%.
Consider `Cc1nn(CC(C)C)c(N(C)C)c1CNCc1cc2ccccc2[nH]1`, for which the “Percent Effect” value was determined as 5.6%.
For `CNC(=O)CN1CCN(C(=O)Nc2ccc(Cl)cc2F)CC1`, the “Percent Effect” value is 0.4531%.
As for `CCN1C[C@H]2CCN(c3ncccn3)CC[C@H]2S1(=O)=O`, the figure is 3.931%.
As to `Cc1cnc(C)c(N2CCCC(CC3CC3)(C(=O)O)C2)n1` (centres undefined), the “Percent Effect” value is 0.08182%.
For `CN(C)C(=O)CN1C[C@@H]2CC[C@H](C1)N(Cc1ccccc1OCCO)C2`, the “Percent Effect” value turned out to be -40.78%.
With `O=C1N(C2CCOCC2)CCCC12CCN(c1ncccc1Cl)C2` (centres undefined), the “Percent Effect” value was 119%.
As to `COCCN1CCC(CN(CC2CCCO2)C(=O)CCC(F)(F)F)CC1` (centres undefined), the “Percent Effect” value amounted to 140.7%.
Then `CN(CC(F)(F)F)C(=O)CNC(=O)N1CCC(N2CCCC2)C1` (centres undefined), with 94.48%; and `CC(C)C(=O)N1CCN(S(C)(=O)=O)CC2(CC(=O)N(C)C2)C1` (centres undefined), with 4.406%; and `Cc1cc(Cn2cc(C#N)c(=O)c3ccccc32)no1`, with 6.304%.
`Cc1ccc(-c2cc(N)c(=O)n(CC(=O)NCC3CCCCC3)n2)s1`: the “Percent Effect” value was -12.04%.
Consider `CCc1ccccc1OC1CN(C(=O)c2ccnc(OC)c2)C1`, for which the “Percent Effect” value is given as -7.047%.
As to `CN1CCC(NCC(O)c2cccc(OCc3ccccc3)c2)CC1` (centres undefined), the “Percent Effect” value is given as 116.6%.
As for `CC(C)c1noc(CCC(=O)N2CCN(C)CC2c2ccccc2)n1` (centres undefined), the figure is 2.762%.
With `CN(Cc1ccco1)C1COC2(CCN(Cc3nccs3)CC2)C1.O=C(O)C(F)(F)F.O=C(O)C(F)(F)F` (centres undefined), the “Percent Effect” value amounted to 98.22%.
As to `c1ccc(C2CCCCN2Cc2nc(-c3cnccn3)no2)nc1` (centres undefined), the “Percent Effect” value is 12.62%.
Regarding `CCC1(CO)CCN(C(=O)c2cc(COc3ccccc3F)[nH]n2)CC1`, the “Percent Effect” value stood at 118.9%.
Take `Cc1cc(C(=O)N2CCCC3(COCCN(c4ccccc4)C3)C2)[nH]n1` (centres undefined): the “Percent Effect” value was -3.26%.
Regarding `O=C(N1CCCC1)N1CCOCC2(C1)CN(c1ccccc1)C(=O)CO2` (centres undefined), the “Percent Effect” value was found to be 96.63%.
For `O=C(c1cscn1)N1C[C@@H](Oc2cccnc2)[C@H]2OCCC[C@H]21`, the “Percent Effect” value was 101.6%.
Consider `CN1CCN(C(=O)[C@H]2C[C@@H]3CCN(c4ncc(F)cn4)C[C@@H]3O2)CC1.O=C(O)C(F)(F)F`, for which the “Percent Effect” value was -9.48%.
Consider `CCOc1cccc(C(=O)N2CCC3(CC2)[C@H](O)C[C@@H]3OC)c1`, for which the “Percent Effect” value is 2.834%.
Then `c1ccc(SCCN2CCN(CCn3cncn3)CC2)cc1`, with 8.727%; and `O=C(O)C(F)(F)F.O=C(c1ccccc1F)N1CCCn2c(CN3CCCCC3)nnc2C1`, with 18.71%; and `Cc1nc2n(n1)CC(NCC(=O)N(C)Cc1cccs1)CC2` (centres undefined), with 8.702%.
Take `OC1(CN2CCCC2)CCCN(Cc2cnc(-c3ccco3)nc2)C1` (centres undefined): the “Percent Effect” value is listed as -19.31%.
`CC(=O)N1CCC2(CC1)COC(COCc1ccccn1)C2.O=C(O)C(F)(F)F` (centres undefined): the “Percent Effect” value is given as -3.959%.
Then `CN(C)C(=O)NCc1ncn2c1CN(Cc1cccs1)CCC2.O=C(O)C(F)(F)F.O=C(O)C(F)(F)F`, with 0.9692%; and `O=C(CO)N1CC[C@@H](N2CCN(c3ccccc3F)CC2)[C@H](O)C1`, with 5.557%; and `COCc1ccccc1C(=O)NCCCN1CCCC1C(=O)N(C)C` (centres undefined), with -20.3%.
As for `O=C(NC1CCC1)[C@H]1C[C@@H]2[C@@H](C1)OCCN2CC1CC1.O=C(O)C(F)(F)F`, the figure is -6.466%; as for `FC(F)(F)c1ccnc(N2CCCOCC2)c1`, 1.908%; as for `COC[C@@]12CCC[C@@H]1CN(C(=O)CN(C)C)C2.O=C(O)C(F)(F)F`, 107.5%.
Then `CC(=O)N1C[C@@H]2CN(S(=O)(=O)C3CC3)CCO[C@@H]2C1`, with 81.74%; and `COc1ccc(C(=O)N(C)Cc2nnc3ccccn23)c(OC)c1`, with -6.181%.
As for `COc1cc(OC)cc(C(=O)NCc2nn(C)c3c2COCC3)c1`, the “Percent Effect” value is recorded as 121.8%.
`CC(C)(C)c1n[nH]cc1CNC1CCC(C(F)(F)F)CC1.Cl` (centres undefined): the “Percent Effect” value was determined as 89.77%.
Then `OCC1N(Cc2ccc(F)cc2)[C@H]2CC[C@]1(O)CC2` (some centres undefined), with 104.7%; and `CCC1CCCCN1C(=O)c1ccc2[nH]nnc2c1` (centres undefined), with 1.78%.
As for `Cc1noc(C)c1CN1CCN(C(=O)Cn2cncn2)CC1`, the “Percent Effect” value was -5.281%.
